From the supplement of paper PMC10503962

Tested on: Trichuris muris adult worms
Experiment: mean motility score (Paragon pixel variance) of adult worms (arbitrary units); higher = more motile worms, i.e. less anthelmintic effect; extreme values may be limits of the assay
Details: 100 µM; 24 h
How it was run: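 Films of 200 frames spaced 100 ms apart were taken on an automated phenotyping platform after worms had spent 24 h at 37°C and 5% CO2. Those worms were single adult Trichuris muris from infected NOD SCID mice, each in a 96-well plate well with 100 μL RPMI-1640 plus antibiotics and drug at 100 μM (1% v/v DMSO). Paragon pixel-variance analysis produced the motility score, averaged over replicate wells. Testing used three worms in three wells per drug across three separate occasions, with vehicle and positive controls.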

Compound | mean motility score
CN(C)C(=N)N=C(N)N.Cl [metformin hydrochloride] | 4240
Cc1ccc(S(=O)(=O)O)cc1.Clc1cccc(Cl)c1NC1=NCCN1 [clonidine p-toluenesulfonic acid] | 3620
CN(C)CCc1c[nH]c2ccc(C[C@H]3COC(=O)N3)cc12 [zolmitriptan] | 3180
CSc1ccc(C(=O)c2nc(O)[nH]c2C)cc1 [enoximone] | 1970
CN/C(=N/CCSCc1nc[nH]c1C)NC#N [cimetidine] | 2750
O=C(NCCO[N+](=O)[O-])c1cccnc1 [nicorandil] | 2790
O=c1ccc2ccccc2o1 [coumarin] | 3690
C[C@@H]1CN(c2c(F)c(N)c3c(=O)c(C(=O)O)cn(C4CC4)c3c2F)C[C@H](C)N1 [sparfloxacin] | 3980
CCCCCCCCCCC[C@@H](C[C@@H]1OC(=O)[C@H]1CCCCCC)OC(=O)[C@H](CC(C)C)NC=O [orlistat] | 3180
O=C(O)c1ccc2ccccc2c1O.OCc1cc(C(O)CNCCCCCCOCCCCc2ccccc2)ccc1O (centres undefined) [salmeterol xinafoate] | 0
CCOC(=O)n1ccn(C)c1=S [carbimazole] | 1610
Cc1[nH]c2ccccc2c1CCNCc1ccc(/C=C/C(=O)NO)cc1 [panobinostat] | 2620
Nc1cc(-c2ccncc2)cnc1O [inamrinone] | 3880
NCCNCCNCCN [trientine] | 2070
CCN(CC)CCNC(=O)c1cc(Cl)c(N)cc1OC [metoclopramide] | 3210
CS(=O)(=O)CCNCc1ccc(-c2ccc3ncnc(Nc4ccc(OCc5cccc(F)c5)c(Cl)c4)c3c2)o1 [lapatinib] | 999
Oc1ncc(F)c(O)n1 [fluorouracil] | 3090
CC(C)NCC(O)COc1cccc2ccccc12.Cl (centres undefined) [propranolol hydrochloride] | 4260
Cl.O=C1CC2(CCCC2)CC(=O)N1CCCCN1CCN(c2ncccn2)CC1 [buspirone hydrochloride] | 4250
CN(C)CCCOc1nn(Cc2ccccc2)c2ccccc12.Cl [benzydamine hydrochloride] | 3530
c1ccc2c(CC3=NCCN3)cccc2c1 [naphazoline] | 4300
CC1(C)O[C@@H]2C[C@H]3[C@@H]4C[C@H](F)C5=CC(=O)C=C[C@]5(C)[C@@]4(F)[C@@H](O)C[C@]3(C)[C@]2(C(=O)CO)O1 [fluocinolone acetonide] | 2800
COc1ccccc1OCCNCC(O)COc1cccc2[nH]c3ccccc3c12 (centres undefined) [carvedilol] | 35.7
N[C@@H]1CONC1=O [cycloserine] | 3930
Cc1ccc(N(C=C2NCCN2)c2cccc(O)c2)cc1 [phentolamine] | 2960
CCCCC1C(=O)N(c2ccccc2)N(c2ccccc2)C1=O [phenylbutazone] | 1530
CCn1cc(C(=O)O)c(=O)c2cc(F)c(N3CCNCC3)cc21 [norfloxacin] | 1950

Compound | mean motility score
CCCN1CCCC[C@H]1C(=O)Nc1c(C)cccc1C [ropivacaine] | 2600
CN1CC(=O)N2[C@H](c3ccc4c(c3)OCO4)c3[nH]c4ccccc4c3C[C@@H]2C1=O [tadalafil] | 990
NC(=O)N1c2ccccc2C=Cc2ccccc21 [carbamazepine] | 3020
COC(=O)c1ccc2c(c1)NC(=O)/C2=C(\Nc1ccc(N(C)C(=O)CN2CCN(C)CC2)cc1)c1ccccc1 [nintedanib] | 3140
CC(=O)Nc1ccc(O)cc1 [acetaminophen] | 2180
Clc1ccc(COC(Cn2ccnc2)c2ccc(Cl)cc2Cl)c(Cl)c1 (centres undefined) [miconazole] | 122
Cc1c(C(=O)NN2CCCCC2)nn(-c2ccc(Cl)cc2Cl)c1-c1ccc(Cl)cc1 [rimonabant] | 2060
CCc1cccc2c3c([nH]c12)C(CC)(CC(=O)O)OCC3 (centres undefined) [etodolac] | 2190
O=C1O[C@H](CO)[C@@H](O)[C@H](O)[C@H]1O [gluconolactone] | 2100
COC(=O)[C@H](c1ccccc1Cl)N1CCc2sccc2C1 [clopidogrel] | 2110
Cc1cccc(N(C)C(=S)Oc2ccc3ccccc3c2)c1 [tolnaftate] | 2620
NC(=O)OCC(COC(N)=O)c1ccccc1 [felbamate] | 5470
CCOC(=O)C1=C(C)NC(C)=C(C(=O)OC)C1c1cccc([N+](=O)[O-])c1 (centres undefined) [nitrendipine] | 0
CN(C)CC[C@@H](c1ccc(Cl)cc1)c1ccccn1.O=C(O)/C=C\C(=O)O [dexchlorpheniramine maleate] | 1140
CCC1(c2ccccc2)C(=O)NCNC1=O [primidone] | 3160
CCN1CC(CCN2CCOCC2)C(c2ccccc2)(c2ccccc2)C1=O.Cl (centres undefined) [doxapram hydrochloride] | 1820
CCCc1nc2c(C)cc(-c3nc4ccccc4n3C)cc2n1Cc1ccc(-c2ccccc2C(=O)O)cc1 [telmisartan] | 1900
NC(=O)CC[C@H](N)C(=O)O [glutamine] | 3380
Nc1cc(C(F)(F)F)c(-c2cc(N3CCOCC3)nc(N3CCOCC3)n2)cn1 [buparlisib] | 3960
Cc1ccc(S(=O)(=O)NC(=O)NN2CCCCCC2)cc1 [tolazamide] | 4090
CC(CCc1ccc(O)cc1)NCCc1ccc(O)c(O)c1 (centres undefined) [dobutamine] | 2870
Cc1ncc([N+](=O)[O-])n1CC(C)O (centres undefined) [secnidazole] | 2540
CC(N/C(=N/C#N)Nc1ccncc1)C(C)(C)C.O (centres undefined) [pinacidil monohydrate] | 2490
COc1c2occc2cc2ccc(=O)oc12 [methoxsalen] | 4190
Nc1ccn([C@H]2CC[C@@H](CO)O2)c(=O)n1 [zalcitabine] | 3920
CC(=O)O[C@H]1C(=O)[C@@]2(C)[C@H]([C@H](OC(=O)c3ccccc3)[C@]3(O)C[C@H](OC(=O)[C@H](O)[C@@H](NC(=O)c4ccccc4)c4ccccc4)C(C)=C1C3(C)C)[C@]1(OC(C)=O)CO[C@@H]1C[C@@H]2O [paclitaxel] | 1480
CC/C(=C(/CC)c1ccc(O)cc1)c1ccc(O)cc1 [diethylstilbestrol] | 0
